What all share (assay): qHTS profiling for inhibitors of Plasmodium falciparum proliferation (AID 504749); also: nearly all actives have a fitted effect of over 60% in size
Details in all cases: P. falciparum in erythrocytes, SYBR Green DNA, 72 h; series mostly up to 12.8 µM

The test system of experiment [1] is 3D7. In a few lines: (§1)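 Three-day growth assay of blood-stage parasites in erythrocytes (0.3% parasitemia, 2.5% hematocrit) at 37 C, 5% CO2, quantified by SYBR Green DNA staining after overnight detergent lysis.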
The subject of experiment [2] is AA1029. The procedure, abridged: as §1
For experiment [3], the system named is AS120. In a few lines:
as §1

The test system of experiment [4] is CP191. In a few lines:
as §1

Experiment [5] concerns CP192. The procedure, abridged:
as §1

Experiment [6] relates to CP194. The procedure, abridged: as §1
Experiment [7] has as its system CP217. In a few lines: as §1
Experiment [8] concerns CP237. The procedure, abridged: as §1
The subject of experiment [9] is CP252. The procedure, abridged: as §1
For experiment [10], the system named is CP256. The procedure, abridged: as §1
Experiment [11] relates to CP265. In a few lines:
as §1

Experiment [12] has as its system CP286. In a few lines: as §1
The test system of experiment [13] is CP291. The procedure, abridged:
as §1

Experiment [14] relates to DIV30. The procedure, abridged:
as §1

For experiment [15], the system named is ECU. In a few lines: as §1
Experiment [16] relates to N140. The procedure, abridged: as §1
Experiment [17] relates to PAD. In a few lines: as §1
Experiment [18] deals with PC26. The procedure, abridged: as §1
Experiment [19] has as its system SC27B. The procedure, abridged: as §1
In experiment [20] the test system is TAB109. The procedure, abridged: as §1

Results filed as inconclusive are left out. Activity calls are given as the source filed them. Calls follow the shape of the dose curve; as a rule, active = well fitted inhibition curve with a large enough effect; inconclusive = small, poorly fitted or top-dose-only effect; inactive = flat fitted curve, though single readings scatter.
Potency is read from the fitted curve at half-maximal effect.

On to `CNC1CC(N)[C@H](O)[C@@H](O[C@@H]2OC(CO)C3OC4(OC(C(N)CO)C(O)C(O)C4O)O[C@@H]3[C@H]2O)C1O` (some centres not stated), for which the Potency result in experiment [1], in experiment [2], in [3], in experiment [4], in [5] and in [6] was “inactive” in each case. In addition, the Potency entry in [7], in experiment [8], in experiment [9], in experiment [10], in experiment [11] and in [12] was “inactive” each time. Moreover, the Potency result in [13], in experiment [14], in experiment [15], in [16], in [17] and in experiment [18] was “inactive” each time. The Potency result in [19] and in experiment [20] was “inactive” in each case.
Consider `COc1cc(C2c3cc4c(cc3C(O[C@@H]3OC5COC(c6cccs6)OC5C(O)C3O)C3COC(=O)C23)OCO4)cc(OC)c1O` (some centres not stated), for which the Potency in [1] was 2 µM (active); in experiment [2], 2.24 µM (active); in [3], 1 µM (active); in experiment [4], 2.24 µM (active); in experiment [5], 4.26 µM (active); in [6], 1.69 µM (active). Also, the Potency is 2 µM (active) in [7]; 2.24 µM (active) in [8]; 1.12 µM (active) in experiment [9]; 3.16 µM (active) in experiment [10]; 2.82 µM (active) in [11]; 1.26 µM (active) in [12]. In addition, the Potency was 4.26 µM (active) in experiment [13]; 2.13 µM (active) in [14]; 2.51 µM (active) in experiment [15]; 1 µM (active) in [16]; 2 µM (active) in experiment [17]; 3.79 µM (active) in [18]. Besides, the Potency is 3.16 µM (active) in [19] and 2.24 µM (active) in [20].
On to `COc1ccc2cc1Oc1ccc(cc1)CC1c3c(cc4c(c3Oc3cc5c(cc3OC)CCN(C)C5C2)OCO4)CCN1C` (configuration not stated), for which the Potency in experiment [1] is 11.2 µM (active); in experiment [2], 3.55 µM (active); in experiment [3] it was 3.98 µM (active); in experiment [4] it was 5.01 µM (active); in experiment [6], 13.5 µM (active); in experiment [7] it was 8.91 µM (active). Besides, the Potency in experiment [8] was 2.82 µM (active); in experiment [9] it was 8.91 µM (active); in experiment [10], 10 µM (active); in [11] it was 8.91 µM (active); in experiment [12], 3.98 µM (active); in experiment [13] it was 12 µM (active). For the same compound, the Potency in experiment [15] is 8.91 µM (active); in experiment [16], 3.16 µM (active); in [17], 8.91 µM (active); in [18], 12 µM (active); in experiment [19] it was 7.08 µM (active); in experiment [20], 7.08 µM (active).
`C=Cc1c(C)c2cc3nc(cc4[nH]c(cc5nc(cc1[nH]2)C(C)=C5CCC(=O)O)c(CCC(=O)OC)c4C)[C@@]1(C)C3=CC=C(C(=O)OC)[C@H]1C(=O)OC` (tested in a mixture with another compound): the Potency in [1] is 3.55 µM (active); in experiment [2], 5.01 µM (active); in experiment [3] it was 5.62 µM (active); in experiment [4], 11.2 µM (active); in experiment [7], 10 µM (active); in [8], 5.01 µM (active). Also, the Potency in experiment [11] is 10 µM (active); in experiment [12], 4.47 µM (active); in experiment [15] it was 3.98 µM (active); in [16], 7.08 µM (active); in [17] it was 1.41 µM (active); in experiment [19] it was 5.62 µM (active). Moreover, the Potency in experiment [20] is 5.01 µM (active). The Potency result in experiment [5], in [6], in experiment [13], in [14] and in experiment [18] was “inactive” in each case.
Turning to `COC1C=CO[C@@]2(C)Oc3c(C)c(O)c4c(O)c(c5c(nc6cc(C)ccn65)c4c3C2=O)NC(=O)/C(C)=C\C=CC(C)C(O)[C@@H](C)C(O)C(C)[C@@H](OC(C)=O)C1C` (some centres not stated), the Potency in [1] was 12.6 µM (active); in [2] it was 12.6 µM (active); in experiment [3], 2.51 µM (active); in [4], 11.2 µM (active); in experiment [5] it was 10.7 µM (active); in experiment [6], 12 µM (active). The Potency was 10 µM (active) in [7]; 8.91 µM (active) in experiment [8]; 10 µM (active) in [9]; 11.2 µM (active) in experiment [11]; 13.5 µM (active) in experiment [13]; 1.35 µM (active) in [14]. Further, the Potency in experiment [15] is 12.6 µM (active); in experiment [16] it was 3.55 µM (active); in experiment [17], 3.16 µM (active); in [18], 1.2 µM (active); in experiment [19] it was 12.6 µM (active); in [20], 11.2 µM (active).
`CC1(C)OC2CO[C@]3(COS(N)(=O)=O)OC(C)(C)OC3C2O1` (some centres not stated): the Potency entry in [1], in experiment [2], in [3], in [4], in [5] and in experiment [6] was “inactive” throughout. Besides, the Potency entry in [7], in [8], in experiment [9], in experiment [10], in experiment [11] and in experiment [12] was “inactive” each time. Moreover, the Potency entry in experiment [13], in experiment [14], in experiment [15], in experiment [16], in [17] and in experiment [18] was “inactive” in each case. In addition, the Potency entry in experiment [19] and in [20] was “inactive” each time.
`OCC1O[C@H](OC2C(CO)O[C@@](O)(CO)C2O)C(O)C(O)C1O` (some centres not stated): the Potency entry in [1], in experiment [2], in [3], in [4], in experiment [5] and in experiment [6] was “inactive” throughout. For the same compound, the Potency entry in experiment [7], in [8], in [9], in experiment [10], in experiment [11] and in experiment [12] was “inactive” each time. Further, the Potency result in [13], in experiment [14], in experiment [15], in [16], in experiment [17] and in experiment [18] was “inactive” each time. The Potency result in [19] and in experiment [20] was “inactive” each time.
For the compound `CCOC(=O)C1=CC(OC(CC)CC)C(NC(C)=O)C(N)C1` (configuration not stated), the Potency result in experiment [1], in experiment [2], in experiment [3], in [4], in experiment [5] and in [6] was “inactive” each time. For the same compound, the Potency entry in experiment [7], in [8], in experiment [9], in [10], in experiment [11] and in experiment [12] was “inactive” in each case. The Potency entry in experiment [13], in [15], in [16], in [17], in experiment [19] and in experiment [20] was “inactive” each time.
`COc1ccc(CC(N)C(=O)NC2C(CO)OC(n3cnc4c(N(C)C)ncnc43)C2O)cc1` (configuration not stated): the Potency in experiment [1] is 1 µM (active); in experiment [2] it was 1 µM (active); in experiment [3] it was 0.891 µM (active); in experiment [4], 0.891 µM (active); in [5], 1.07 µM (active); in [6], 1.07 µM (active). The Potency in experiment [7] is 0.794 µM (active); in [8], 0.891 µM (active); in experiment [9], 0.794 µM (active); in experiment [10] it was 1 µM (active); in experiment [11], 0.891 µM (active); in experiment [12], 0.891 µM (active). Also, the Potency is 1.07 µM (active) in experiment [13]; 0.849 µM (active) in [14]; 0.891 µM (active) in experiment [15]; 0.631 µM (active) in experiment [16]; 0.447 µM (active) in experiment [17]; 0.849 µM (active) in experiment [18]. Moreover, the Potency was 1 µM (active) in experiment [19] and 0.891 µM (active) in experiment [20].
`CCC(CCC(C)C1CCC2C3CC=C4CC(O)CC[C@@]4(C)C3CC[C@@]12C)C(C)C` (some centres not stated): the Potency result in experiment [1], in experiment [2], in [3], in [4], in experiment [5] and in [6] was “inactive” throughout. The Potency result in experiment [7], in [8], in experiment [9], in experiment [10], in experiment [11] and in experiment [12] was “inactive” throughout. Further, the Potency result in experiment [13], in experiment [14], in experiment [15], in [16], in experiment [17] and in experiment [18] was “inactive” in each case. For the same compound, the Potency entry in [19] and in experiment [20] was “inactive” in each case.
`CCC(=O)O[C@@]1(C(=O)CCl)C(C)CC2C3CCC4=CC(=O)C=C[C@@]4(C)[C@]3(F)C(O)C[C@]21C` (some centres not stated): the Potency in experiment [2] is 10 µM (active); in experiment [3], 10 µM (active); in experiment [6], 15.1 µM (active); in [8] it was 10 µM (active); in experiment [9], 12.6 µM (active); in experiment [14], 12 µM (active). Also, the Potency was 8.91 µM (active) in experiment [16], 7.94 µM (active) in [17], 10.7 µM (active) in [18] and 11.2 µM (active) in experiment [20].

Source of the values: PubChem BioAssay (NCATS).
